# Experimental data reported in the supplement of paper PMC6555819.
# Legend:
# Assay in all cases: PBM binding z-score (relative to random genomic background probes); higher = stronger binding; sequences stand for … in GC…GCGATTGACAGCGTAGAATGAAGG
# [1] = tested on: FXR:RXRa (NR concentration 270 nM, RXRa partner concentration 90 nM)
# Summary of the method: (§1)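 On custom Agilent 4×180K arrays, double-stranded probes with 34-nt variable regions carried direct-repeat seeds, single-nucleotide variants, half-site ablations or random human genomic background. Ligand-free nuclear receptor dimers were applied for 1 h, and binding was read with antibodies against each partner (one per run). Binding z-scores come from regression-normalized fluorescence, with the random background probes as reference.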
# [2] = tested on: LXRa:RXRa (NR concentration 270 nM, RXRa partner concentration 90 nM)
# Summary of the method: as §1
# [3] = tested on: LXRa homodimer (NR concentration 270 nM)
# Summary of the method: as §1
# [4] = tested on: LXRb:RXRa (NR concentration 270 nM, RXRa partner concentration 90 nM)
# Summary of the method: as §1
# [5] = tested on: LXRb homodimer (NR concentration 270 nM)
# Summary of the method: as §1
# [6] = tested on: PPARa:RXRa (NR concentration 270 nM, RXRa partner concentration 90 nM)
# Summary of the method: as §1
# [7] = tested on: PPARg:RXRa (NR concentration 180 nM, RXRa partner concentration 90 nM)
# Summary of the method: as §1
# [8] = tested on: PPARg:RXRa 270nM:90nM, anti-RXR (NR concentration 270 nM, RXRa partner concentration 90 nM)
# Summary of the method: as §1
# [9] = tested on: PPARg:RXRa 30nM:10nM, anti-RXR (NR concentration 30 nM, RXRa partner concentration 10 nM)
# Summary of the method: as §1
# [10] = tested on: PPARg:RXRa 90nM:30nM, anti-RXR (NR concentration 90 nM, RXRa partner concentration 30 nM)
# Summary of the method: as §1
# [11] = tested on: PPARg:RXRa DBDmut IVT, anti-RXR (DBD mutation: RXRa K156A/R161A, NR concentration 270 nM, RXRa partner concentration 90 nM)
# Summary of the method: as §1
# [12] = tested on: PPARg:RXRa IVT, anti-PPARg (NR concentration 270 nM, RXRa partner concentration 90 nM)
# Summary of the method: as §1
# [13] = tested on: PPARg DBDmut:RXRa IVT, anti-PPARg (DBD mutation: PPARg1 K132A/R137A, NR concentration 270 nM, RXRa partner concentration 90 nM)
# Summary of the method: as §1
# [14] = tested on: PPARg DBDmut IVT, anti-PPARg (DBD mutation: PPARg1 K132A/R137A, NR concentration 270 nM)
# Summary of the method: as §1
# [15] = tested on: PPARg homodimer (NR concentration 180 nM)
# Summary of the method: as §1
# [16] = tested on: PXR:RXRa (NR concentration 270 nM, RXRa partner concentration 90 nM)
# Summary of the method: as §1
# [17] = tested on: PXR homodimer (NR concentration 270 nM)
# Summary of the method: as §1
# [18] = tested on: RARa:RXR (NR concentration 270 nM, RXRa partner concentration 90 nM)
# Summary of the method: as §1
# [19] = tested on: RARa homodimer (NR concentration 270 nM)
# Summary of the method: as §1
# [20] = tested on: RARb:RXRa (NR concentration 270 nM, RXRa partner concentration 90 nM)
# Summary of the method: as §1
Sequence,PBM binding z-score [1],PBM binding z-score [2],PBM binding z-score [3],PBM binding z-score [4],PBM binding z-score [5],PBM binding z-score [6],PBM binding z-score [7],PBM binding z-score [8],PBM binding z-score [9],PBM binding z-score [10],PBM binding z-score [11],PBM binding z-score [12],PBM binding z-score [13],PBM binding z-score [14],PBM binding z-score [15],PBM binding z-score [16],PBM binding z-score [17],PBM binding z-score [18],PBM binding z-score [19],PBM binding z-score [20]
TCATATAGGTAAACAGGTGAAAGACCGTAAGTTA,0.974,0.774,0.26,0.571,-0.084,2.47,3.45,3.63,4.12,4.03,4.76,4.63,1.09,1.03,1.16,0.687,0.35,1.22,1.07,0.77
TCTTCTAGATCAACAGGAGGTTAAGAAAGATCGA,0.645,1.25,0.194,0.772,0.728,1.24,0.0258,1.94,3.46,2.67,1.93,1.19,1.81,1.8,0.382,0.755,0.113,1.32,0.555,0.762
TTACAAAGGTGAAGGTCGTTGATCCCTCTGTAGA,3.61,2.92,0.147,2.33,-0.453,3.81,3.92,4.48,2.28,4.11,2.62,3.97,0.246,0.134,1.47,2.32,0.241,2.74,0.198,3.56
CAAACTAGGTCAAGGTCAAAGGCGGTTTGTGCCA,6.43,5.36,3.25,4.34,1.01,5.91,9.82,8.02,6.66,8.34,8.62,8.69,1.56,1.08,4.11,4.86,2.19,5.36,1.25,5.02
ATATGTACGTTAAGGGTCATTCAGGTTGGTTCGC,4.5,4.13,2.57,4.2,1.31,4.74,4.87,6.38,4.9,6.21,0.825,3.15,3.4,3.29,2.8,5.22,2.21,4.96,1.35,3.21
CCTTACGGGTCACTCCCGGTTATAGCATCGGAGT,4.78,7.33,2,4.66,0.279,4.23,2.63,3.52,0.522,2.33,2.29,3.2,-0.351,0.418,2.11,3.32,0.36,3.34,1.06,3.65
TAGGCTAGGTCATGGGCCAGTATACCACGCGAAC,4.91,3.13,0.324,2.18,-0.308,4.03,4.36,4.24,1.3,3.18,2,3.61,1.69,-0.653,3.07,1.42,-0.616,2.78,0.534,4.04
TCTTGTAGATCGAGCAGGTTAAGAAAGCCTGAGT,-0.145,0.0215,-0.393,0.284,-0.755,0.628,-0.657,1.17,2.46,1.69,1.19,-0.156,0.439,0.279,0.237,0.342,-0.0974,0.496,-0.293,-0.102
ATATGTAGGTTGAGGGTCATTCAGGTTGGTTCGC,3.26,3.21,1.56,3.31,1.32,4.86,7.99,7.58,6.69,7.97,4,4.86,1.94,0.913,3.16,4.49,2.53,3.89,1.57,2.57
TAGCCTAGGTCAAATCGGGCCAGTATACGCTATA,5.06,4.49,0.78,3.26,0.87,4.1,2.33,2.88,0.735,2.01,1.98,3,0.169,0.237,1.68,2.95,-0.306,2.74,-0.373,3.68
GCTAGCAGGCCGTTTGGGTCACTCAATGACGGGC,0.0511,-0.392,-0.828,-0.0413,-1.11,0.602,-0.107,-0.514,-0.56,-0.437,-0.553,-0.27,-1.62,-1.46,-0.598,0.292,-0.556,0.575,-1.38,1.14
CCTAGCAGGACAATCTGGGTCACTCAAGGCTTGA,1.05,0.686,-0.28,0.742,-0.672,3.31,2.44,2.26,0.245,1.56,4.78,5.33,-0.134,-0.424,0.6,0.609,-0.664,1.67,-0.343,1.42
ATCTCTAGGTAAAGATGGTTCAGTGAATGCAAAT,-0.0028,0.987,0.171,0.3,0.169,0.594,0.37,0.607,0.44,0.679,1.87,1.65,0.333,0.863,0.000234,0.269,0.428,0.492,0.88,-0.00416
ATACCAAGGTGATCGTGAGGTCGTTGCTACTAAC,1.95,1.3,0.422,1.19,0.0744,1.65,0.201,0.438,-0.28,0.185,0.566,1.52,0.602,0.38,0.741,3.18,1.05,1.91,0.0838,1.5
CCATACGGGTCAAGGTTATAGCACGGGTGGTACG,5.13,3.28,0.265,2.54,-0.237,4.84,4.87,4.32,1.07,3.23,1.2,3.15,0.543,-0.539,2.1,3.06,0.247,3.82,0.795,4.1
TCAGACAGGTGAATGTAACTCAGGTACGCAGTCG,0.149,0.452,0.0267,0.271,-0.401,0.789,0.834,1.72,2.99,2.36,2.43,0.904,-0.264,-0.0774,0.0893,0.012,-0.109,0.0859,-0.00412,0.652
TCTATTAGTTGATTAGTGCAACCGAAACAGCGGA,0.567,0.676,0.422,0.608,0.403,0.779,-0.179,2.12,3.55,2.78,1.81,0.352,1.1,1.5,0.86,0.603,0.441,0.464,1.06,0.332
GCAGACAGGTGAAACGCAGGTAAATCAGGGTGGC,-0.326,-0.128,-0.519,-0.258,-0.862,0.983,0.513,-0.213,-0.632,-0.346,0.287,0.429,-0.773,-1.02,-0.379,-0.152,-0.443,0.514,-0.404,0.472
CCTCGGAGGACAACAGGAGGTCAGATCTGCCAGA,1.11,2.26,2.76,1.83,-0.568,1.91,0.67,0.241,-0.484,-0.22,0.382,0.149,-0.732,-1.41,1.21,2.05,0.364,2.18,0.26,2.81
TTACCAAGGTGAAAGGTAGTTGATGCACGCCTTG,0.796,0.851,-0.137,0.456,-0.64,2.7,3.76,4.56,2.81,4.51,2.96,3.26,0.619,0.152,0.643,0.603,-0.0575,1.41,0.138,1.56
AGTCAAAGTTCATCTAGGTAACGTTAGATATGCT,6.45,6.1,5.46,3.96,1.99,4.88,6.36,6.31,3.3,5.58,1.25,3.81,1.67,1.07,2.67,5.32,7.67,4.08,0.982,5
TCTCGTAGGACACGAAGGTCAGAGCTTTCCAGAG,0.999,0.907,0.334,1.08,-0.838,1.85,0.478,1.91,2.61,2.45,1.67,1.28,-0.564,-1.07,0.78,1.35,-0.171,1.75,-0.101,2.89
ACTCGGAGGACAAAGGTCAGATCTACGCCAGTGA,4.14,4.18,1.82,3.46,1,4.65,7.02,6.8,5.45,6.92,0.776,3.13,0.263,-0.358,2.46,3.86,0.325,4.45,1.42,4.33
TCTGGTAGGTCAGTTGGTCAGCTAACGAGCTGCC,1.49,1.41,0.0494,1.09,0.418,2.17,1.6,2.93,2.4,2.47,3.49,4.52,-0.0249,-0.0633,1.33,0.675,-0.287,0.778,0.532,3.62
TCGTGTAGGTTACCAATGGGGCATTCAGCTTTCT,0.486,1.81,0.0515,1.44,0.0224,1.43,-0.0806,1.21,2.25,1.67,3.06,2.01,0.246,0.154,1.17,0.375,-0.304,0.543,-0.0616,1.31
ATCGAAAGGTCGAGGTGAGTATGGAGAAAGGGAA,3.95,3.28,-0.073,2.56,0.624,4.45,3.02,3.6,1.01,2.39,0.289,2.45,0.568,0.731,1.64,2.3,0.205,2.72,0.528,3.95
ACTAATAGTTGACTTAGGGCAACCGATACGACGC,0.35,0.168,0.0838,-0.131,0.352,-0.132,0.962,0.054,0.137,0.153,0.0501,0.335,0.861,0.863,0.622,0.0101,0.295,0.399,0.56,1.01
GGAACGCGGGCAAAGTTGATAGCATCTGTCGACG,-0.48,-0.465,-0.736,-0.893,-0.943,1.67,2.51,4.63,1.85,4.06,0.331,0.502,-0.831,-0.512,-0.0903,-0.43,-0.509,0.0758,-0.689,0.414
